Reference: paper PMC5540273 (PLoS ONE, 2017)

How the values were obtained:
Conditions in all cases: concentration: 1 μM, replicates: in singlicate; n = 1
[1] = system: ERBB2
[2] = system: ERBB3
[3] = system: ERBB4
[4] = system: T1, ERK1
T1 construct: gene MAPK3

[5] = system: T2, ERK2
T2 construct: gene MAPK1

[6] = system: T3, ERK3
T3 construct: gene MAPK6

[7] = system: T4, ERK4
T4 construct: gene MAPK4

[8] = system: T5, ERK5
T5 construct: gene MAPK7

[9] = system: T6, ERK8
T6 construct: gene MAPK15

[10] = system: ERN1
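Note: KINOMEscan kinase panel screen.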

Row | Structure (SMILES) | %Inh [1] | %Inh [2] | %Inh [3] | %Inh [4] | %Inh [5] | %Inh [6] | %Inh [7] | %Inh [8] | %Inh [9] | %Inh [10]
1 | CCn1c(-c2ccccn2)nc2cnccc21 [SB-736398] | 26% | 14% | 0% | 11% | 0% | 14% | 6% | 5% | 37% | 0%
2 | CC(C)(C)c1ccc(C(=O)Nc2cn3cc(Cl)ccc3n2)cc1 | 14% | 0% | 0% | 0% | 0% | 0% | 0% | 0% | 0% | 0%
3 | COC(=O)c1c(-c2ccccc2)c2cc(OC)ccc2c(=O)n1Cc1ccccc1 | 9% | 11% | 0% | 0% | 17% | 0% | 14% | 13% | 0% | 17%
4 | COc1cc2ncnc(Nc3ccc4nc(-c5ccccc5)[nH]c4c3)c2cc1OC.Cl [GW282450] | 23% | 0% | 33% | 0% | 0% | 0% | 0% | 0% | 0% | 4%
5 | COc1ccc(C2=C(Nc3cccc(C(=O)O)c3)C(=O)NC2=O)cc1 [SB-390765] | 0% | 0% | 0% | 0% | 7% | 19% | 1% | 10% | 7% | 21%
6 | O=C(O)COc1ncnc2cc(-c3ccc4[nH]ncc4c3)sc12 | 0% | 0% | 15% | 0% | 24% | 0% | 0% | 1% | 3% | 15%
7 | COc1ccc2nc(-c3cccc(C)n3)nc(Nc3ccncc3)c2c1 [GSK204919] | 0% | 0% | 30% | 2% | 3% | 10% | 15% | 0% | 37% | 0%
8 | Clc1cc(Cl)cc(Nc2ccnc(Nc3cc(Cl)cc(Cl)c3)n2)c1 [GSK175726] | 22% | 0% | 36% | 0% | 0% | 14% | 20% | 0% | 0% | 13%
9 | CS(=O)(=O)c1ccc(-c2c(-c3ncn[nH]3)sc(N3CCOCC3)c2C#N)cc1 | 41% | 13% | 12% | 0% | 37% | 25% | 12% | 0% | 10% | 21%
10 | Cl.c1ccc(-c2n[nH]cc2-c2ccnc(-c3ccc(CN4CCOCC4)cc3)c2)nc1 [GW776245] | 3% | 52% | 2% | 0% | 12% | 0% | 0% | 9% | 0% | 0%
11 | COc1ccc(Nc2nccc(-c3cccc(NC(=O)c4cc5cc(F)ccc5[nH]4)c3)n2)cc1 [GSK1229782] | 58% | 29% | 34% | 13% | 17% | 17% | 24% | 28% | 0% | 2%
12 | CN1C(=O)C(Nc2ccc(Cl)c(C(=O)O)c2)=C(c2ccc(Cl)cc2)C1=O [SB-404290] | 0% | 0% | 8% | 0% | 0% | 0% | 0% | 1% | 0% | 0%
13 | Cc1ccc(NC(=O)Nc2cccc(Cl)c2)cc1-c1ccc(C(=O)Nc2ccncc2)cc1 [GSK1398468] | 24% | 0% | 7% | 0% | 0% | 7% | 3% | 0% | 0% | 0%
14 | Cn1ccc2ncnc(Oc3ccc(NC(=O)Nc4ccccc4)cc3)c21 | 14% | 10% | 0% | 0% | 0% | 0% | 12% | 9% | 0% | 2%
15 | COc1ccccc1CNC(=O)c1cc(C(=O)c2ccccc2C)c[nH]1 [GSK364507] | 21% | 0% | 30% | 0% | 2% | 4% | 13% | 0% | 0% | 0%
16 | Cc1cccc(-c2nc(-c3ccc(S(C)(=O)=O)cc3)sc2-c2ccnc(NCCc3ccccc3)c2)c1 | 0% | 3% | 0% | 0% | 0% | 19% | 7% | 5% | 14% | 0%
17 | COc1cccc(NC(=O)NC2CCN(c3ccnc(Nc4ccc(F)cc4)n3)C2)c1 (stereo not drawn) [GSK1379721] | 28% | 0% | 7% | 0% | 0% | 0% | 21% | 0% | 0% | 19%
18 | CS(=O)(=O)c1ccc(-c2nc3n(c2-c2ccncc2)CCC3)cc1 [SKF-105942] | 32% | 0% | 0% | 0% | 0% | 0% | 100% | 0% | 0% | 18%
